Laboratory results reported in PubChem BioAssay (Tox21).
Inconclusive results are not listed. Active and inactive are the calls of the source. Unless noted, calls come from the whole dose curve. Square brackets hold non-standard residues; d marks the D form. Peptide text beside a SMILES is read from it. * marks the point of attachment. Sta = CC(C)C[C@H](N)[C@@H](O)CC(=O)O; Isovaleryl = CC(C)CC(=O)*

Tests used:
[1] = Nuclear factor erythroid 2-related factor 2/antioxidant responsive element (Nrf2/ARE) small molecule agonists: qHTS cell viability counter screen in human keratinocytes (AID 1919968; active = well fitted curve in the direction sought with a large enough effect in the repeat runs; an effect the other way counts as inactive or inconclusive; note: nearly all actives have a fitted effect of over 55% in size; note: potency is the fitted concentration of half-maximal effect)
In short: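 Viability counter-screen: KeratinoSens reporter cells, DMSO-delivered compounds, 23 h at 37 C, CellTiter-Fluor fluorescence.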

[2] = Nuclear factor erythroid 2-related factor 2/antioxidant responsive element (Nrf2/ARE) small molecule agonists: luciferase reporter gene qHTS assay in human keratinocytes (AID 1919969); note: nearly all actives have a fitted effect of over 35% in size; note: potency is the fitted concentration of half-maximal effect
[3] = target: Gonadotropin-releasing hormone receptor (Homo sapiens) (UniProt P30968); test: Human gonadotropin-releasing hormone receptor (GnRHR) small molecule agonists, calcium flux assay in GnRHR-HEK293 cells (AID 1920063); note: nearly all actives have a fitted effect of over 35% in size
Gonadotropin-releasing hormone receptor (Homo sapiens), sequence (P30968 whole entry, looked up): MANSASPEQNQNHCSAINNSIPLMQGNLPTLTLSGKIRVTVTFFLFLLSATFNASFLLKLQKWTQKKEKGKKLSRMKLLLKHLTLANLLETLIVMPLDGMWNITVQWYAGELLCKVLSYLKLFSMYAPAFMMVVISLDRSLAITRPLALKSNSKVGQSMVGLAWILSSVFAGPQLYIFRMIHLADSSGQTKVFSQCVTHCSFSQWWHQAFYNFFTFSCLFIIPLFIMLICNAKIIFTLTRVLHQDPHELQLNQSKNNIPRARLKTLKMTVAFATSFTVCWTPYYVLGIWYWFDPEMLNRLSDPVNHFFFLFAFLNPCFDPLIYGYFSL
In short: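 Tox21-format agonist screen using human GnRHR-expressing HEK293 cells and a fluorescent calcium dye; kinetic 3-min fluorescence reading after compound addition, 15-point concentration series run in triplicate.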

[4] = target: KiSS-1 receptor (Homo sapiens) (UniProt Q969F8); test: Human kisspeptin (KISS1R) small molecule agonists, calcium flux assay in KISS1R-HEK293 cells (AID 1920064; active = well fitted curve in the direction sought with a large enough effect in the repeat runs; an effect the other way counts as inactive or inconclusive)
KiSS-1 receptor (Homo sapiens), sequence (Q969F8 whole entry, looked up): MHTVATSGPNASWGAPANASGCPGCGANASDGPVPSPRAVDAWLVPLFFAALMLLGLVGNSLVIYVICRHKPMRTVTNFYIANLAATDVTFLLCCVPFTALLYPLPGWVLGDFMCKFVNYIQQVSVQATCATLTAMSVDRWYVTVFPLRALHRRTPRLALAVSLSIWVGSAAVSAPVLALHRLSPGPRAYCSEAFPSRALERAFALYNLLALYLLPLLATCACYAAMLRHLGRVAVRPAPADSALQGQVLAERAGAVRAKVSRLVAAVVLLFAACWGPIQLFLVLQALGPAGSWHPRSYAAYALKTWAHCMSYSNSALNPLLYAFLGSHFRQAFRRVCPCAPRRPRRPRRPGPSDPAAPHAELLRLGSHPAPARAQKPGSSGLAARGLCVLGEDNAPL
In short: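 Intracellular calcium mobilization in KISS1R-HEK293 cells was recorded by fluorescence (Ex/Em 480/540) for 3 min following compound addition to cells pre-loaded 1 h with calcium dye.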

[5] = G protein-coupled receptor (GPCR) small molecule agonists, calcium flux assay: HEK293 wild type cell line counter screen (AID 1920065)
In short: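 In this agonist-mode screen, ATP is the positive control and DMSO the vehicle. Cells grow 18 h before a 1 h dye incubation at 37 C; signal is taken at Ex/Em 480/540 over 3 min.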

[6] = p53 small molecule agonists, cell-based qHTS assay with human liver microsomes (AID 1963577);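 note: p53 response element beta-lactamase reporter cells with liver microsomes plus NADPH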
In short: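 In this qHTS, p53 response-element beta-lactamase cells receive test compound together with a microsome/NADPH activating system (0.5 mg/mL final each) and are incubated 16 h at 37 C before LiveBLAzer fluorescence detection.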

[7] = p53 small molecule agonists, cell-based qHTS assay with rat liver microsomes (AID 1963578)
In short: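 Agonist mode in p53RE-bla reporter cells, with compounds co-incubated 16 h at 37 C alongside 0.5 mg/mL rat liver microsomes and 0.5 mg/mL NADPH (final), followed by a 2 h LiveBLAzer detection step.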

[8] = p53 small molecule agonists, cell-based qHTS assay with human liver microsomes: qHTS cell viability counter screen (AID 1963579); note: nearly all actives have a fitted effect of over 45% in size
In short: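 Metabolically activated exposure: compounds, human liver microsomes and NADPH (0.5 mg/mL final apiece) were added to p53RE-bla cells seeded 5 h earlier, left 16 h at 37 C, and then assessed for viability by CellTiter-Glo luminescence.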

[9] = p53 small molecule agonists, cell-based qHTS assay with rat liver microsomes: qHTS cell viability counter screen (AID 1963580); note: nearly all actives have a fitted effect of over 45% in size
In short: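 In HCT-116 cells carrying a p53 response element-bla reporter, compounds were metabolically activated in situ by rat liver microsomes with NADPH over 16 h. Cell ATP content then served as the cytotoxicity measure.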

[10] = p53 small molecule agonists, cell-based qHTS assay: qHTS cell viability counter screen (AID 1963581); note: nearly all actives have a fitted effect of over 45% in size
In short: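 Compounds are pinned onto HCT-116 p53RE-bla cells and left 16 h at 37 C. Following the reporter FRET read, ATP is quantified by CellTiter-Glo luminescence after 30 min at room temperature.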

[11] = p53 small molecule agonists, cell-based qHTS assay (AID 1963582; active = well fitted activation curve with a large enough effect in the signal ratio in the repeat runs, not every such curve was filed as active; the % refers to the signal ratio)
In short: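 Agonist activity was scored from beta-lactamase FRET fluorescence in p53RE-bla cells treated 16 h at 37 C with compounds in DMSO, substrate incubation being 2 h at room temperature.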

[12] = target: Muscarinic acetylcholine receptor M1 (Homo sapiens) (UniProt P11229); test: Cholinergic receptor muscarinic 1 (CHRM1) small molecule antagonists, cell-based qHTS assay (AID 1963588); note: nearly all actives have a fitted effect of over 40% in size
Muscarinic acetylcholine receptor M1 (Homo sapiens), sequence (P11229 whole entry, looked up): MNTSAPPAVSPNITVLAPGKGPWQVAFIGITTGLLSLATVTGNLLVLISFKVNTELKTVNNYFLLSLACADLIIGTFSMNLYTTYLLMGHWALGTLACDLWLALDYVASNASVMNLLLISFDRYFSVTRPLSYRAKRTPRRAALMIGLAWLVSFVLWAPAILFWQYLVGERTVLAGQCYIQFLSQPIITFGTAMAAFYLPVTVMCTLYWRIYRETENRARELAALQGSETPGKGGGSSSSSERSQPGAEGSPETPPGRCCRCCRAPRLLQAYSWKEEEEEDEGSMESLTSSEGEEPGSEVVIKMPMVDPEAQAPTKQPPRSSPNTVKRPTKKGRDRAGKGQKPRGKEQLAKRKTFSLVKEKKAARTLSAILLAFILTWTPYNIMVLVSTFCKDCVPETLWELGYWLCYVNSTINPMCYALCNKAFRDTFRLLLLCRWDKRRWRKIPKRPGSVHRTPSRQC
In short: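 CHRM1-CHO calcium-flux assay, antagonist mode. Cells were seeded 18 h, dye-loaded 1 h at 37 C and given compound for 5 min at RT, then acetylcholine was added at 50nM. FDSS fluorescence was read 3 min; 15 concentrations, three runs.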

[13] = target: Muscarinic acetylcholine receptor M1 (Homo sapiens) (UniProt P11229); test: Cholinergic receptor muscarinic 1 (CHRM1) small molecule agonists, cell-based qHTS assay (AID 1963589); note: nearly all actives have a fitted effect of over 35% in size
In short: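 Stable CHRM1-CHO cells (human receptor) were incubated 18 h, dye-loaded for 1 h at 37 C and exposed to test compounds for agonist activity, with calcium-dependent fluorescence followed kinetically.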

[14] = cAMP Responsive Elements (CRE) small molecule agonists, cell-based qHTS assay (AID 1963590)
In short: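 FRET-based beta-lactamase readout (LiveBLAzer B/G, 2 h RT) quantified CRE activation in HEK 293T CRE-bla cells after 3 h treatment with DMSO-dissolved compounds.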

[15] = cAMP Responsive Elements (CRE) small molecule antagonists, cell-based qHTS assay (AID 1963591; active = well fitted inhibition curve with a large enough effect in the signal ratio in the repeat runs, not every such curve was filed as active; the % refers to the signal ratio)
In short: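 qHTS in CRE-bla HEK 293T cells: compound in DMSO, then 0.25 uM NKH477 (final), 3 h at 37 °C/5% CO2; beta-lactamase FRET read-out after 2 h substrate incubation.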

[16] = target: Beta-2 adrenergic receptor (Homo sapiens) (UniProt P07550); test: Adrenergic beta2 receptor (ADRB2) small molecule antagonists, cell-based qHTS assay (AID 1963592); note: series mostly up to about 92 µM; nearly all actives have a fitted effect of over 50% in size
Beta-2 adrenergic receptor (Homo sapiens), sequence (P07550 whole entry, looked up): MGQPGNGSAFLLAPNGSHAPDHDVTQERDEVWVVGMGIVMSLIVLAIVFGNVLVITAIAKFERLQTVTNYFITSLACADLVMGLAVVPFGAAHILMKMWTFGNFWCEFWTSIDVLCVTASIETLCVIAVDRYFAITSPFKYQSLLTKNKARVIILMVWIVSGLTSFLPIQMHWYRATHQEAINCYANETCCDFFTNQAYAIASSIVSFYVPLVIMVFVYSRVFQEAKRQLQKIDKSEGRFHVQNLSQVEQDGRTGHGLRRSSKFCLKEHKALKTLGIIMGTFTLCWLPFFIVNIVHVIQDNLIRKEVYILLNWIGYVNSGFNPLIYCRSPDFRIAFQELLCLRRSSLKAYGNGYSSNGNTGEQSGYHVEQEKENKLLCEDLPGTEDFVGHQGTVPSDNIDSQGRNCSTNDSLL
In short: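 Cells (CHO, stable ADRB2 overexpression) incubated 18-20hr at 37C; compounds added from DMSO; agonist mix (1nM isoproterenol, 100uM IBMX, 25uM Ro-20-1724) added; 0.5hr RT; d2-cAMP and anti-cAMP-cryptate added; 1hr RT; 665/615 nm read.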

[17] = target: Beta-2 adrenergic receptor (Homo sapiens) (UniProt P07550); test: Adrenergic beta2 receptor (ADRB2) small molecule agonists, cell-based qHTS assay (AID 1963593);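 note: CHO cells stably overexpressing human ADRB2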
In short: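 CHO cells stably over-expressing ADRB2 were plated overnight at 37C, then dosed with compounds plus a stimulation mix containing 100uM IBMX and 25uM Ro-20-1724 for 0.5hr at room temperature. cAMP was measured by HTRF competition, 1hr.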

[18] = target: D(2) dopamine receptor (Homo sapiens) (UniProt P14416); test: Dopamine D2 receptor (DRD2) small molecule agonists, cell-based qHTS assay (AID 1963594); note: nearly all actives have a fitted effect of over 35% in size
D(2) dopamine receptor (Homo sapiens), sequence (P14416 whole entry, looked up): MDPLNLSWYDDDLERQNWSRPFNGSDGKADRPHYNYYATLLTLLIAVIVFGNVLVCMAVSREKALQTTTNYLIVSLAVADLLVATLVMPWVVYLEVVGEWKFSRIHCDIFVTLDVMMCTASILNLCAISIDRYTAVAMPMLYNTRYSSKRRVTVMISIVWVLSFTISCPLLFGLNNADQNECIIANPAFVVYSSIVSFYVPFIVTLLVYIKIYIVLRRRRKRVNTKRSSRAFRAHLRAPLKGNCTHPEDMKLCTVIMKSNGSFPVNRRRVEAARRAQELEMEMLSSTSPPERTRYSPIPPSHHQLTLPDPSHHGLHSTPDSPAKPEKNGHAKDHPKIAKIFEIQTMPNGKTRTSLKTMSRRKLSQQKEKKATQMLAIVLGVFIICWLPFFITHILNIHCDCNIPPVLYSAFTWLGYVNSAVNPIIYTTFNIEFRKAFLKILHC
In short: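 HEK293 cells stably expressing DRD2 were cultured 24 h at 37 C, then given Ro20-1724 (0.1 mM final) and compounds for 10 min at room temperature. NKH477 (200nM) was then added for 30 min. cAMP was read by HTRF.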

[19] = target: D(2) dopamine receptor (Homo sapiens) (UniProt P14416); test: Dopamine D2 receptor (DRD2) small molecule antagonists, cell-based qHTS assay (AID 1963595; active = well fitted inhibition curve with a large enough effect in the signal ratio in the repeat runs, with a control signal flat; the % refers to the signal ratio)
In short: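 DRD2-HEK293; 0.1 mM Ro20-1724; cpd 10 min RT; NKH477 200 nM + quinpirole 12 nM, 30 min RT; HTRF cAMP (cAMP-d2/anti-cAMP cryptate), 665/620 nm ratio after 1 h.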

[20] = target: 5-hydroxytryptamine receptor 2A (Homo sapiens) (UniProt P28223); test: 5-hydroxytryptamine receptor 2A (HTR2A) small molecule agonists, cell-based qHTS assay (AID 1963587); note: nearly all actives have a fitted effect of over 30% in size; note: potency is the fitted concentration of half-maximal effect
5-hydroxytryptamine receptor 2A (Homo sapiens), sequence (P28223 whole entry, looked up): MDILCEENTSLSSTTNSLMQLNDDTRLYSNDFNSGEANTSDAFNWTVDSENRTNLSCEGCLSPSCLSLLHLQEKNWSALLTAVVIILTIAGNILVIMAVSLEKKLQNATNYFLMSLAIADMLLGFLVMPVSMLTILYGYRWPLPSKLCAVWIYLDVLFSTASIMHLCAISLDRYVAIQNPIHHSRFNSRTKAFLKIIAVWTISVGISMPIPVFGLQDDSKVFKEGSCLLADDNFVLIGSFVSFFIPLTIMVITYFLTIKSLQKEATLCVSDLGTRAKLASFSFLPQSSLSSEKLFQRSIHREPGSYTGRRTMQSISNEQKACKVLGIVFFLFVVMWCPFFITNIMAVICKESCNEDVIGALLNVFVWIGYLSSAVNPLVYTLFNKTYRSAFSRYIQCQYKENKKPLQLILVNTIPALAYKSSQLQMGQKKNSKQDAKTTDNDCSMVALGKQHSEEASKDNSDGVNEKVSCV
In short: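 HTR2A-CHO cells, plated 18 h at 37 C/5% CO2, dye-loaded 1 h at 37 C; compounds in DMSO added by pin tool (agonist mode). Intracellular calcium flux read as kinetic fluorescence on FDSS over 2 min at 1 s intervals.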

Measured: Potency

CCOC(=O)[C@H](O)[C@@H](O)C(=O)OCC
not listed: [20]
inactive: all other assays above

COc1ccc(OC)c(N=Nc2c(O)ccc3ccccc23)c1
active: [1] 27.3 µM | [2] 27.3 µM | [20] 4.36 µM
not listed: [12] | [13] | [14] | [16]
inactive: all other assays above

CC(C)(C)CC(=O)OCC(=O)[C@@]1(O)CC[C@H]2[C@@H]3CCC4=CC(=O)C=C[C@]4(C)[C@H]3[C@@H](O)C[C@@]21C
not listed: [13] | [17] | [18]
inactive: all other assays above

COc1ccc(-c2cc(C(F)F)nn2-c2ccc(S(N)(=O)=O)cc2)cc1F
not listed: [13] | [14] | [15] | [16] | [17] | [20]
inactive: all other assays above

CCN(CC)CCNC(=O)COc1ccc(Cl)cc1
not listed: [12]
inactive: all other assays above

COc1ccc(C(=O)N2CCN(CC(=O)N3CCOCC3)CC2)cc1
not listed: [18] | [20]
inactive: all other assays above

CC(C)(C)C(=O)/C=C/c1ccc(Cl)cc1
active: [2] 54.5 µM
not listed: [14] | [20]
inactive: all other assays above

Nc1nnc(-c2cccc(Cl)c2Cl)c(N)n1
not listed: [12] | [13] | [16] | [17] | [20]
inactive: all other assays above

CCn1cc(C(=O)O)c(=O)c2cc(F)c(N3CCNCC3)nc21
not listed: [12] | [13] | [16] | [17] | [20]
inactive: all other assays above

COc1c(N2CCNC(C)C2)c(F)cc2c(=O)c(C(=O)O)cn(C3CC3)c12 (configuration not stated)
not listed: [12] | [13] | [17] | [20]
inactive: all other assays above

CC(C)CC(=O)N[C@H](C(=O)N[C@H](C(=O)N[C@@H](CC(C)C)[C@@H](O)CC(=O)N[C@@H](C)C(=O)N[C@@H](CC(C)C)[C@@H](O)CC(=O)O)C(C)C)C(C)C (Isovaleryl-VV[Sta]A[Sta]-OH)
not listed: [12] | [13] | [17] | [20]
inactive: all other assays above

Cc1cc(C(C)(C)C)c(O)c(C)c1CC1=NCCN1
not listed: [12] | [13] | [20]
inactive: all other assays above

CCOC(=O)OC(C)OC1=C(C(=O)Nc2ccccn2)N(C)S(=O)(=O)c2ccccc21 (configuration not stated)
not listed: [12] | [13] | [18] | [20]
inactive: all other assays above

CCOC(=O)[C@H](CCc1ccccc1)N[C@@H](C)C(=O)N1[C@H](C(=O)O)C[C@@H]2CCC[C@@H]21
not listed: [12] | [13] | [16] | [17] | [20]
inactive: all other assays above

c1ccc([C@H]2CN3CCSC3=N2)cc1
not listed: [12] | [13] | [17] | [18] | [20]
inactive: all other assays above

CCOc1cc(N)c(Cl)cc1C(=O)NCC1CN(Cc2ccc(F)cc2)CCO1 (configuration not stated)
not listed: [12] | [13] | [17] | [20]
inactive: all other assays above
